# Measured values: PubChem BioAssay
# “And” between values parts separate entries of the source, which are not always exact repeats. Identical values can stand only once. Records with an inconclusive call do not appear. The source made the active and inactive calls.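 Rule for the calls, unless noted: active = normalized viability below 100% at a tested concentration; inactive = the rest.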
# Experiments:
# [1] = viability loss in pontine glioma line – cell-based, SU-DIPG-XVII, MIPE5.0, CellTiter-Glo, qHTS, dose response (AID 1347060; cut-off not given, nearly all actives have AC50 up to about 26 µM;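 for AC50: cells exposed to compound for 48 hours before viability readout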); settings: CellTiter-Glo ATP luminescence
# [2] = viability loss in pontine glioma line – cell-based, SU-DIPG-XIII, MIPE4.0, CellTiter-Glo, qHTS, dose response (AID 1347061; cut-off not given, nearly all actives have AC50 up to about 37 µM;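 note: cells exposed to compound for 48 hours before readout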); settings: CellTiter-Glo ATP luminescence
# [3] = viability loss in pontine glioma line – cell-based, SU-DIPG-XIII, MIPE5.0, CellTiter-Glo, qHTS, dose response (AID 1347064; cut-off not given, nearly all actives have AC50 up to about 23 µM); settings: CellTiter-Glo ATP luminescence
# [4] = viability loss in pontine glioma line – cell-based, SU-DIPG-XXV, MIPE5.0, CellTiter-Glo, qHTS, dose response (AID 1347065; cut-off not given, nearly all actives have AC50 up to about 26 µM;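 note: cells exposed to compound for 48 hours before ATP readout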); settings: CellTiter-Glo ATP luminescence
# [5] = growth inhibition of DIPG cells – cell-based, MIPE4.0 library, CellTiter-Glo luminescence, qHTS (AID 1347066; cut-off not given, nearly all actives have AC50 up to about 30 µM;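 note: cells exposed to compound for 48 hours before readout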); settings: SU-DIPG-VI viability, CellTiter-Glo ATP luminescence
# [6] = JHH-DIPG-1 glioma cell viability, MIPE5.0 library, CellTiter-Glo luminescence, qHTS (AID 1347067; cut-off not given, nearly all actives have AC50 up to about 26 µM;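 note: cells exposed to compound for 48 hours before readout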); settings: JHH-DIPG-1 glioma viability, CellTiter-Glo ATP luminescence
# [7] = growth inhibition of DIPG cells – cell-based, MIPE5.0 library, qHTS (AID 1347068; cut-off not given, nearly all actives have IC50 up to about 30 µM); settings: SU-DIPG-XXV viability
# [8] = viability loss with induced miR-34 in A549 – imaging, A549 dox-inducible miR-34, nuclei and caspase counts, primary screen (AID 1347080;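 active = compounds whose cell count with miR-34 switched on is under 0.7 times the count with it off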); settings: A549 miR-34 inducible, Hoechst nuclei count, 48 h
# [9] = MELAS cybrid and Rieske KO viability enhancers – cell-based, MELAS cybrids, Rieske KO mouse fibroblasts, CellTiter-Glo, primary screen (AID 1508586;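 active = mean z-score across replicates of 1.96 or higher in either the MELAS or the Rieske mutant cell line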;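 note: z relative to plate mean and SD of compound and empty wells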); settings: low glucose
# [10] = viability loss in pontine glioma line – cell-based, SU-DIPG-IV, MIPE4.0, CellTiter-Glo, qHTS, dose response (AID 1347063; cut-off not given, nearly all actives have AC50 up to about 30 µM;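 note: compound exposure lasted 48 hours before the viability readout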); settings: CellTiter-Glo ATP luminescence
# [11] = compounds altering HSF1 focus formation in cells – imaging, Selleck Cancer Library (AID 1347162; in the data active = plate-normalised HSF1 focus index below about 0.46); settings: human cells, HSF1 nuclear foci imaging, at 10 µM; SSMD: measured here: HSF1 foci SSMD mean; cell count: measured here: cell number; plate-normalised HSF1 focus index: stronger effect = lower value
# [12] = drug combination growth inhibition, ovarian cancer – cell-based, oncology-focused library, rucaparib conditional, profiling panel (AID 1508598); settings: patient-derived ovarian cancer cells, CellTiter-Glo viability, 144 h, stronger effect = lower value
# [13] = growth inhibition, single agent or in combination, cell-based, chromothripsis tumors, cisplatin or BGB combos (AID 1671449; in the data active = inhibition above about 80%;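 note: cells exposed for 96 hours; 0% = vehicle DMSO and 100% = killing by high DMSO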); settings: LFS_MB_P medulloblastoma cells
# [14] = growth inhibition, single agent and combos, cell-based, chromothripsis tumors, cisplatin or BGB combos (AID 1671450; in the data active = inhibition above about 80%;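 note: cells exposed to compound for four days; 0% = vehicle DMSO and 100% = cell killing by high DMSO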); settings: HDN33 neuroblastoma cells, stronger effect = higher value
# [15] = growth inhibition, single agents and combos, ICB984, cell-based, cisplatin or BGB combos, synergistic combos for chromothripsis tumors (AID 1671451; call rule not given here;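 note: cells exposed for 96 hours before readout; 0% = vehicle DMSO and 100% = killing by high DMSO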); settings: ICB984 medulloblastoma cells, drug combinations, stronger effect = higher value
# [16] = growth inhibition, single agents and combos, HTB85, cell-based, BGB or cisplatin IC20 combos, synergistic combos for chromothripsis tumors (AID 1671453; in the data active = inhibition above about 80%;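 note: cells exposed for 96 hours before readout; 0% = vehicle DMSO and 100% = high DMSO killing control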); settings: HTB85 osteosarcoma cells, drug combinations, stronger effect = higher value
# [17] = growth inhibition, MDA-MB-436, cell-based, BGB or cisplatin combos, synergistic combos for chromothripsis tumors (AID 1671458; call rule not given here;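 note: cells exposed for 96 hours; 0% = vehicle DMSO and 100% = killing by high DMSO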); settings: MDA-MB-436 breast carcinoma growth inhibition, drug combinations, stronger effect = higher value
# [18] = BT084 cell growth, single and combined drugs, ICGC_MB145, cisplatin and BGB IC40 combos (AID 1671461; in the data active = inhibition above about 80%;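 note: cells exposed to drugs for 96 hours; 0% = vehicle DMSO and 100% = high DMSO full killing control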); settings: BT084 medulloblastoma cells, drug combinations, stronger effect = higher value
# [19] = RCMB18 cell growth, single agent and combined, cisplatin and BGB IC40 combos (AID 1671462; in the data active = inhibition above about 80%;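 note: cells exposed to compound for four days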); settings: RCMB18 medulloblastoma cells, stronger effect = higher value
compound,measurement,setting,value
N#CC1(c2ccc(NC(=O)c3cccnc3NCc3ccncc3)cc2)CCCC1,outcome,[1],inactive
same,outcome,[2],inactive
same,outcome,[3],inactive
same,outcome,[4],inactive
same,outcome,[5],inactive
same,outcome,[6],inactive
same,outcome,[7],inactive
same,fold change,"[8]; stronger effect = lower value, cell number ratio, induced over uninduced",0.862 (inactive)
same,fold change,[8]; measured here: relative caspase fold change +Dox/-Dox,1.08
same,cell count,"[8]; measured here: total cells with miR-34 induction, stronger effect = lower value",6630
same,cell count,[8]; measured here: total cells without miR-34 induction,7700
same,z-score,"[9]; MELAS cybrid survival, CellTiter-Glo 48 h, stronger effect = higher value",-0.704 (inactive)
same,z-score,"[9]; Rieske KO mouse fibroblast survival, CellTiter-Glo 72 h",0.694
C[C@@H]1CN(CC(=O)Nc2ccc3c(c2)Cc2cccc(-c4cc(=O)cc(N5CCOCC5)o4)c2S3)C[C@H](C)O1,AC50,[1],23.5 µM (active)
same,outcome,[2],inactive
same,AC50,[10],13.2 µM (active)
same,AC50,[4],18.6 µM (active)
same,SSMD,[11],2.96
same,cell count,[11],6620
same,plate-normalised HSF1 focus index,[11],1.15 (inactive)
same,viability,"[12]; at 0.000305 µM, OCI-C5x cells, with rucaparib 10 µM, 100% = cells with rucaparib alone",106% (inactive)
same,viability,"[12]; at 0.000305 µM, OCI-C5x cells, without rucaparib",116% (inactive)
same,viability,"[12]; at 0.000305 µM, OCI-P5x cells, with rucaparib 20 µM, 100% = cells with rucaparib alone",111% (inactive)
same,viability,"[12]; at 0.000305 µM, OCI-P5x cells, without rucaparib",119% (inactive)
same,viability,"[12]; at 0.00122 µM, OCI-C5x cells, with rucaparib 10 µM, 100% = cells with rucaparib alone",108% (inactive)
same,viability,"[12]; at 0.00122 µM, OCI-C5x cells, without rucaparib",123% (inactive)
same,viability,"[12]; at 0.00122 µM, OCI-P5x cells, with rucaparib 20 µM, 100% = cells with rucaparib alone",108% (inactive)
same,viability,"[12]; at 0.00122 µM, OCI-P5x cells, without rucaparib",121% (inactive)
same,viability,"[12]; at 0.00488 µM, OCI-C5x cells, with rucaparib 10 µM, 100% = cells with rucaparib alone",112% (inactive)
same,viability,"[12]; at 0.00488 µM, OCI-C5x cells, without rucaparib",129% (inactive)
same,viability,"[12]; at 0.00488 µM, OCI-P5x cells, with rucaparib 20 µM, 100% = cells with rucaparib alone",108% (inactive)
same,viability,"[12]; at 0.00488 µM, OCI-P5x cells, without rucaparib",108% (inactive)
same,viability,"[12]; at 0.0195 µM, OCI-C5x cells, with rucaparib 10 µM, 100% = cells with rucaparib alone",113% (inactive)
same,viability,"[12]; at 0.0195 µM, OCI-C5x cells, without rucaparib",128% (inactive)
same,viability,"[12]; at 0.0195 µM, OCI-P5x cells, with rucaparib 20 µM, 100% = cells with rucaparib alone",104% (inactive)
same,viability,"[12]; at 0.0195 µM, OCI-P5x cells, without rucaparib",108% (inactive)
same,viability,"[12]; at 0.0781 µM, OCI-C5x cells, with rucaparib 10 µM, 100% = cells with rucaparib alone",110% (inactive)
same,viability,"[12]; at 0.0781 µM, OCI-C5x cells, without rucaparib",127% (inactive)
same,viability,"[12]; at 0.0781 µM, OCI-P5x cells, with rucaparib 20 µM, 100% = cells with rucaparib alone",107% (inactive)
same,viability,"[12]; at 0.0781 µM, OCI-P5x cells, without rucaparib",109% (inactive)
same,viability,"[12]; at 0.313 µM, OCI-C5x cells, with rucaparib 10 µM, 100% = cells with rucaparib alone",106% (inactive)
same,viability,"[12]; at 0.313 µM, OCI-C5x cells, without rucaparib",132% (inactive)
same,viability,"[12]; at 0.313 µM, OCI-P5x cells, with rucaparib 20 µM, 100% = cells with rucaparib alone",102% (inactive)
same,viability,"[12]; at 0.313 µM, OCI-P5x cells, without rucaparib",98.9% (active)
same,viability,"[12]; at 1.25 µM, OCI-C5x cells, with rucaparib 10 µM, 100% = cells with rucaparib alone",101% (inactive)
same,viability,"[12]; at 1.25 µM, OCI-C5x cells, without rucaparib",138% (inactive)
same,viability,"[12]; at 1.25 µM, OCI-P5x cells, with rucaparib 20 µM, 100% = cells with rucaparib alone",91.6% (active)
same,viability,"[12]; at 1.25 µM, OCI-P5x cells, without rucaparib",93.8% (active)
same,viability,"[12]; at 5 µM, OCI-C5x cells, with rucaparib 10 µM, 100% = cells with rucaparib alone",106% (inactive)
same,viability,"[12]; at 5 µM, OCI-C5x cells, without rucaparib",132% (inactive)
same,viability,"[12]; at 5 µM, OCI-P5x cells, with rucaparib 20 µM, 100% = cells with rucaparib alone",76.3% (active)
same,viability,"[12]; at 5 µM, OCI-P5x cells, without rucaparib",81.8% (active)
same,inhibition,"[13]; at 0.5 µM, stronger effect = higher value",-5.76% (inactive) and -8.68% (inactive)
same,inhibition,"[13]; measured here: combination with BGB IC20, at 0.005 µM",12.1% and -26.9%
same,inhibition,"[13]; measured here: combination with BGB IC40, at 0.005 µM",76.1% and -29.5%
same,inhibition,"[13]; measured here: combination with BGB IC40, at 0.05 µM",-11.7% and -51.5%
same,inhibition,"[13]; measured here: combination with cisplatin, at 0.5 µM, stronger effect = higher value",39.6% and -32.3%
same,inhibition,"[13]; measured here: combination with cisplatin, at 5 µM, stronger effect = higher value",-23.3% and -90%
same,inhibition,"[14]; BGB combo, at 5 µM",2.05% and 13.3%
same,inhibition,[14]; at 0.5 µM,-17.5% (inactive) and -12.8% (inactive)
same,inhibition,"[14]; cisplatin combo, at 5 µM",-12.4% and 5.9%
same,inhibition,"[14]; measured here: with BGB IC20 combination, at 0.5 µM",-16.8% and -1.93%
same,inhibition,"[14]; measured here: with cisplatin IC20 combination, at 0.5 µM",-12.5% and -11.1%
same,inhibition,"[14]; single agent, at 5 µM",-33.9% and 16.4%
same,inhibition,"[15]; BGB IC20 combo, at 0.005 µM",4.72% and 10.1%
same,inhibition,"[15]; BGB IC40 combo, at 0.005 µM",-39.9% and -9.84%
same,inhibition,"[15]; BGB IC40 combo, at 0.05 µM",3.85% and -15.8%
same,inhibition,[15]; at 0.5 µM,-19.3% (inactive) and -37.2% (inactive)
same,inhibition,"[15]; cisplatin combo, at 0.05 µM",-0.996% and -20%
same,inhibition,"[15]; cisplatin combo, at 0.5 µM",-20.2% and -42.2%
same,inhibition,"[15]; cisplatin combo, at 5 µM",2.43% and -58.6%
same,inhibition,"[15]; measured here: 5 uM single agent, at 5 µM",-28.1% and -5.43%
same,inhibition,[16]; at 0.5 µM,-24.8% (inactive) and -13.9% (inactive)
same,inhibition,"[16]; measured here: with BGB IC20, at 0.5 µM",-22.3% and -11.4%
same,inhibition,"[16]; measured here: with BGB IC20, at 5 µM",-3.78% and 16.9%
same,inhibition,"[16]; measured here: with cisplatin IC20, at 0.5 µM",-22.4% and -22.3%
same,inhibition,"[16]; measured here: with cisplatin IC20, at 5 µM",1.95% and -37.3%
same,inhibition,"[16]; single agent, at 5 µM",-2.38% and 8.59%
same,inhibition,[17]; at 0.5 µM,-6.48% (inactive) and -14.8% (inactive)
same,inhibition,"[17]; measured here: BGB combination, at 0.5 µM",-1.79% and -20.6%
same,inhibition,"[17]; measured here: BGB combination, at 5 µM",17.7% and 3.62%
same,inhibition,"[17]; measured here: cisplatin combination, at 0.5 µM",-20.7% and -21.7%
same,inhibition,"[17]; measured here: cisplatin combination, at 5 µM",7.96% and -7.31%
same,inhibition,[18]; at 0.5 µM,-1.92% (inactive) and -6.86% (inactive)
same,inhibition,"[18]; cisplatin combination, at 0.5 µM",-3.42% and -23.5%
same,inhibition,"[18]; cisplatin combination, at 5 µM",-136% and -3.01%
same,inhibition,"[18]; measured here: BGB IC40 combination 0.05 uM, at 0.05 µM",-6.42% and -21%
same,inhibition,"[18]; single agent, at 5 µM",4.22% and -18.6%
same,inhibition,[19]; at 0.5 µM,1.57% (inactive) and -21.5% (inactive)
same,inhibition,"[19]; cisplatin combo, at 5 µM",-0.721% and -71.8%
same,inhibition,"[19]; measured here: BGB IC40 combination, at 0.05 µM",9.68% and -19.2%
same,inhibition,"[19]; measured here: combination with cisplatin, at 0.5 µM",-13.6% and -9.04%
same,inhibition,"[19]; single agent, at 5 µM",36.4% and -12.2%
